# What was measured:
# Assay in all cases: DAPPL (digital affinity profiling via proximity ligation, sequencing); 10 mM Tris-HCl pH 7.5, 50 mM NaCl, 1 mM DTT, 4% glycerol, room temperature, 30 min; GST-TFs on glutathione beads, 16-mer random dsDNA library, 0.1% formaldehyde crosslink after washing; high values mean tight binding
# [1] = biological target: T1, FLI1 (Homo sapiens, UniProt Q01543 1-452); conditions: protein: recombinant; tags: N-terminal GST; dsDNA, one strand shown
# T1 sequence: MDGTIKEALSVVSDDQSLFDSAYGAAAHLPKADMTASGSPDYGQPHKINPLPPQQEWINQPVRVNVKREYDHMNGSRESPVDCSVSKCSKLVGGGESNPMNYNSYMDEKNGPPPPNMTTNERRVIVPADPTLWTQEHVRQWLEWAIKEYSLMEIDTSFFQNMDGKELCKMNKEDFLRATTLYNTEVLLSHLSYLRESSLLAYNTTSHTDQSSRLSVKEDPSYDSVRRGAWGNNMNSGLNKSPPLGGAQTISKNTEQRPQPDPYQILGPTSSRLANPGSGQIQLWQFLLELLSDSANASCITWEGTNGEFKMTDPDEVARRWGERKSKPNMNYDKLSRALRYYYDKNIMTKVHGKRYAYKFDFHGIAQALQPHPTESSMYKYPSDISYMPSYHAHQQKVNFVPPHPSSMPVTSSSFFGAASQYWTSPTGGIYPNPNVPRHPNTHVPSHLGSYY
# Method in brief: (§1)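 In yeast, human transcription factors were expressed with a GST fusion, then pulled down on glutathione beads and given DNA barcodes. Pooled with a tag-only sample, they were exposed to 200 nmole of a 16-mer random double-stranded DNA library (Tris/NaCl/DTT/glycerol buffer, room temperature, 30 min), washed, crosslinked with 0.1% formaldehyde, proximity-ligated using BsaI/T4 ligase for 1 h at 37 °C, PCR-amplified and read on an Illumina NextSeq500. Each hexamer's frequency of reads for a factor, divided by the matching frequency for the tag-only sample, gives the binding signal.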
# [2] = biological target: T2, ELK1 (Homo sapiens, UniProt P19419 1-428); conditions: protein: recombinant; tags: N-terminal GST; dsDNA, one strand shown
# T2 sequence: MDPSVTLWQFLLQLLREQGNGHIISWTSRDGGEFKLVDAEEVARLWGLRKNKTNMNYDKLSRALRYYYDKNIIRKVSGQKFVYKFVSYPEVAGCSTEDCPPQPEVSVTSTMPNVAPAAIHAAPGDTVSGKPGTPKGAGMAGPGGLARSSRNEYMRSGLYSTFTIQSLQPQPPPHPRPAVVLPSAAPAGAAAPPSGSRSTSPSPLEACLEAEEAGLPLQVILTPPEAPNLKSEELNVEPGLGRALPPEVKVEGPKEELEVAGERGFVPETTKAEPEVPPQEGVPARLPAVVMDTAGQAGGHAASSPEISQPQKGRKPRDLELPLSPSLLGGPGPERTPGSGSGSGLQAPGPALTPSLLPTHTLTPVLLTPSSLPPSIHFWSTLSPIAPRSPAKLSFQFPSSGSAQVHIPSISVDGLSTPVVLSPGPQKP
# Method in brief: as §1
# [3] = biological target: T3, GABPA (Homo sapiens, UniProt Q06546 1-454); conditions: protein: recombinant; tags: N-terminal GST; dsDNA, one strand shown
# T3 sequence: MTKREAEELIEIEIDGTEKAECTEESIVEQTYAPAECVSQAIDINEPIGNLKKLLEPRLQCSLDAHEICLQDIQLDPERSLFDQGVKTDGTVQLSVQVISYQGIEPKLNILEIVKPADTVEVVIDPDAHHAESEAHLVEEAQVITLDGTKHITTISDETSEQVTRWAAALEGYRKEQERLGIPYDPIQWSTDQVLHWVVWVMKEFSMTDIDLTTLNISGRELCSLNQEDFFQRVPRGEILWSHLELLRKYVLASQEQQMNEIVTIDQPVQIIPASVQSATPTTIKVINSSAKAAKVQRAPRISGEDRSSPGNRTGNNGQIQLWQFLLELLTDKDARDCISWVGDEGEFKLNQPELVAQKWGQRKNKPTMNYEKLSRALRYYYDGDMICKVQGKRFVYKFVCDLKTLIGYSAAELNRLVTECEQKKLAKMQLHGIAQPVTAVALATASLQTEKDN
# Method in brief: as §1
# [4] = biological target: T4, ERG (Homo sapiens, UniProt P11308 1-479); conditions: protein: recombinant; tags: N-terminal GST; dsDNA, one strand shown
# T4 sequence: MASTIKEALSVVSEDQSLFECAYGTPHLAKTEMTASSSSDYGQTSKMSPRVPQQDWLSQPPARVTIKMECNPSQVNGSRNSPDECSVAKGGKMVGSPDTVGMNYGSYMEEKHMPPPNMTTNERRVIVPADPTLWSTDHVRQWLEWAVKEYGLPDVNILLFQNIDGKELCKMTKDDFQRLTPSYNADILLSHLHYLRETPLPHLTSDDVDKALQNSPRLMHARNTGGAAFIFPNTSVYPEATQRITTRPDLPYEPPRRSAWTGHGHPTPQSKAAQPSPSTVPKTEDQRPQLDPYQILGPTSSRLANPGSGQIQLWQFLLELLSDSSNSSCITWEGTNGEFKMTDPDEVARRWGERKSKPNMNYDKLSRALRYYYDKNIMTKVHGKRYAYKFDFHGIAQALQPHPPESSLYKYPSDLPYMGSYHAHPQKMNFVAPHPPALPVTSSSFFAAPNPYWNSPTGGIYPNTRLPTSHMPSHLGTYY
# Method in brief: as §1
# [5] = biological target: ELF1 (Homo sapiens, UniProt P32519 1-619); conditions: protein: recombinant; tags: N-terminal GST; dsDNA, one strand shown
# Sequence of ELF1 (P32519 whole entry): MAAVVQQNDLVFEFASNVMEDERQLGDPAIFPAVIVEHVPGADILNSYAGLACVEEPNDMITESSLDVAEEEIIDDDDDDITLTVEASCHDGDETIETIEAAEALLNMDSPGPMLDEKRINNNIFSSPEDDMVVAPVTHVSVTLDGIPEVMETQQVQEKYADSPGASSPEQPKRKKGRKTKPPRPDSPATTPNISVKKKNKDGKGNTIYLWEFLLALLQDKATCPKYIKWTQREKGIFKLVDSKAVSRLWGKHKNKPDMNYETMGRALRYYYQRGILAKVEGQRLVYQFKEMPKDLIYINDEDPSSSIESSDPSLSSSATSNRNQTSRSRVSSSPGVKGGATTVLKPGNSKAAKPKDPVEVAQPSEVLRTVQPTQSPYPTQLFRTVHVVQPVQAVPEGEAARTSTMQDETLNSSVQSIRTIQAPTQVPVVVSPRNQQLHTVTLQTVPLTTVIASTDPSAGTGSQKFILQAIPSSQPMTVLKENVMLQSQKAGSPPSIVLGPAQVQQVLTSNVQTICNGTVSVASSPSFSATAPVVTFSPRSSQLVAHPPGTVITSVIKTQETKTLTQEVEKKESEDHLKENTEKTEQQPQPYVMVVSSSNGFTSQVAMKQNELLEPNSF
# Method in brief: as §1
# [6] = biological target: T5, EHF (Homo sapiens, UniProt Q9NZC4 1-300); conditions: protein: recombinant; tags: N-terminal GST; dsDNA, one strand shown
# T5 sequence: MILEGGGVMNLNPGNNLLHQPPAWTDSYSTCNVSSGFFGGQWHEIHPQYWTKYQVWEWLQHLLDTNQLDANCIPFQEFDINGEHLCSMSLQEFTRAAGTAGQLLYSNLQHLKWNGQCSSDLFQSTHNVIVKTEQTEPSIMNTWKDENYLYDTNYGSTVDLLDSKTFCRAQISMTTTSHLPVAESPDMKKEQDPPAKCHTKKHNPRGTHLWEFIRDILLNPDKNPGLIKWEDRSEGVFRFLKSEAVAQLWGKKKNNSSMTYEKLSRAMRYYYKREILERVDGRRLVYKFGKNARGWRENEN
# Method in brief: as §1
# [7] = biological target: SPI1 (Homo sapiens, UniProt P17947 1-270); conditions: protein: recombinant; tags: N-terminal GST; dsDNA, one strand shown
# Method in brief: as §1
# [8] = biological target: SPIB (Homo sapiens, UniProt Q01892 1-262); conditions: protein: recombinant; tags: N-terminal GST; dsDNA, one strand shown
# Sequence of SPIB (Q01892 whole entry): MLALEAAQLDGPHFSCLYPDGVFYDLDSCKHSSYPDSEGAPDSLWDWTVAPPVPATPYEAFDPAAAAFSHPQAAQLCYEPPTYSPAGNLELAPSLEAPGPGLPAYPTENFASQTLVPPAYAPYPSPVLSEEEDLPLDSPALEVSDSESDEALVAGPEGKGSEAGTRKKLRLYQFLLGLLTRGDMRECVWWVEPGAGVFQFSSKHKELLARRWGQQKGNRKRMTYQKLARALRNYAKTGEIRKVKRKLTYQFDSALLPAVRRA
# Method in brief: as §1
# [9] = biological target: T6, ELK3 (Homo sapiens, UniProt P41970 1-407); conditions: protein: recombinant; tags: N-terminal GST; dsDNA, one strand shown
# T6 sequence: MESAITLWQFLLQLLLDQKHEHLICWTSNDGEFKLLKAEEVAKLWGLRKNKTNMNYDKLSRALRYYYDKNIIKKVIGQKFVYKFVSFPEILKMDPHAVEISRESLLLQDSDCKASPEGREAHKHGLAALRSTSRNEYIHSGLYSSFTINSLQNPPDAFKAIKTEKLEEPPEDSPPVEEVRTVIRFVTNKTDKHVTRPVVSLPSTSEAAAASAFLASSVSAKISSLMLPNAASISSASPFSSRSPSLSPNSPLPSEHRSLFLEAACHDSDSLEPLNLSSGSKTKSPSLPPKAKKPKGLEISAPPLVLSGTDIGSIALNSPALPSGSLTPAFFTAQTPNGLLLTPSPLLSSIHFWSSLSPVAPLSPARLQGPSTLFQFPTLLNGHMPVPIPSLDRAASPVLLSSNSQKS
# Method in brief: as §1
# [10] = biological target: T7, FEV (Homo sapiens, UniProt Q99581 1-238); conditions: protein: recombinant; tags: N-terminal GST; dsDNA, one strand shown
# T7 sequence: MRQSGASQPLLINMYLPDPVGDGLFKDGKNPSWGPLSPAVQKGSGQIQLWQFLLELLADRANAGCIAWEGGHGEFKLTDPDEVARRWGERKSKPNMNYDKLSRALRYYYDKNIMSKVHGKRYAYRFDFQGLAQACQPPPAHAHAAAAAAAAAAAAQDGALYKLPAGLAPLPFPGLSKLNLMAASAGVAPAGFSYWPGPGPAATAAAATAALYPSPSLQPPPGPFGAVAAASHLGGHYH
# Method in brief: as §1
# [11] = biological target: ETV5 (Homo sapiens, UniProt P41161 1-510); conditions: protein: recombinant; tags: N-terminal GST; dsDNA, one strand shown
# Sequence of ETV5 (P41161 whole entry): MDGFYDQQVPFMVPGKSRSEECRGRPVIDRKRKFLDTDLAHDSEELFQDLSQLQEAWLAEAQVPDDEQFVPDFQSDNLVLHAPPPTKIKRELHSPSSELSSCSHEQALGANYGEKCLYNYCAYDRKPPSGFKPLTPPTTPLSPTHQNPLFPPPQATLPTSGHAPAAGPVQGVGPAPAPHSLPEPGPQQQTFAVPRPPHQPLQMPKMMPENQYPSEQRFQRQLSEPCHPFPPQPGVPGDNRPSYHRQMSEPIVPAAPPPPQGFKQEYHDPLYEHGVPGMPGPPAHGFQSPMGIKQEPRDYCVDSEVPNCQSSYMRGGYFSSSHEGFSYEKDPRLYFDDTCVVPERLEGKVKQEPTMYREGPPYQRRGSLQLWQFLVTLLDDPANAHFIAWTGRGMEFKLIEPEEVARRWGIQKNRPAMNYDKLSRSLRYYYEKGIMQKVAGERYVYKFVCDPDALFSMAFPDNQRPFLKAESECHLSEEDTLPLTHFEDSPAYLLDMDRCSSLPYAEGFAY
# Method in brief: as §1
# [12] = biological target: HSF1 (Homo sapiens, UniProt Q00613 1-529); conditions: protein: recombinant; tags: N-terminal GST; chain copies: 3; dsDNA, one strand shown
# Sequence of HSF1 (Q00613 whole entry): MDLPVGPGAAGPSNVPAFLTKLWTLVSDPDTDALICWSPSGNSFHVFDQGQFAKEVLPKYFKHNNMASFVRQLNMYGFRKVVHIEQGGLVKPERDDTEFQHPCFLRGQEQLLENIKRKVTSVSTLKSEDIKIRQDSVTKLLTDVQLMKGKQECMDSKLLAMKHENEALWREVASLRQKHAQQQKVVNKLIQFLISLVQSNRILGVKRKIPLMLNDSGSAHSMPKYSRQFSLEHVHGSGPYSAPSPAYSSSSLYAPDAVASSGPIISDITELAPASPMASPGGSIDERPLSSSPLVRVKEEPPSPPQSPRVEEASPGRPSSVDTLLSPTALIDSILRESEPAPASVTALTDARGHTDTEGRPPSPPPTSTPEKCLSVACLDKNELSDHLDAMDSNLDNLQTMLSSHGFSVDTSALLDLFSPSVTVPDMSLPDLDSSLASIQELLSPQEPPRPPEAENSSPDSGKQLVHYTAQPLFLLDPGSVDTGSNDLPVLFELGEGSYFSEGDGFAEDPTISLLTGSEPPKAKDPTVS
# Method in brief: as §1
# [13] = biological target: T8, SPIC (Homo sapiens, UniProt Q8N5J4 1-248); conditions: protein: recombinant; tags: N-terminal GST; dsDNA, one strand shown
# T8 sequence: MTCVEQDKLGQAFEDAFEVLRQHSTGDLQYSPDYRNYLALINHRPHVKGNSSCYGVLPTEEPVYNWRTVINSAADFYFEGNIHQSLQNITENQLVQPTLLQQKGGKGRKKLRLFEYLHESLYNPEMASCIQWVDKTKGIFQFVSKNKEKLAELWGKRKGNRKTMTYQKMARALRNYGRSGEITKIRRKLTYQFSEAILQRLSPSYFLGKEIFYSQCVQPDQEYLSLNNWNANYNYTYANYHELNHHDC
# Method in brief: as §1
# [14] = biological target: ELF4 (Homo sapiens, UniProt Q99607 1-663); conditions: protein: recombinant; tags: N-terminal GST; dsDNA, one strand shown
# Sequence of ELF4 (Q99607 whole entry): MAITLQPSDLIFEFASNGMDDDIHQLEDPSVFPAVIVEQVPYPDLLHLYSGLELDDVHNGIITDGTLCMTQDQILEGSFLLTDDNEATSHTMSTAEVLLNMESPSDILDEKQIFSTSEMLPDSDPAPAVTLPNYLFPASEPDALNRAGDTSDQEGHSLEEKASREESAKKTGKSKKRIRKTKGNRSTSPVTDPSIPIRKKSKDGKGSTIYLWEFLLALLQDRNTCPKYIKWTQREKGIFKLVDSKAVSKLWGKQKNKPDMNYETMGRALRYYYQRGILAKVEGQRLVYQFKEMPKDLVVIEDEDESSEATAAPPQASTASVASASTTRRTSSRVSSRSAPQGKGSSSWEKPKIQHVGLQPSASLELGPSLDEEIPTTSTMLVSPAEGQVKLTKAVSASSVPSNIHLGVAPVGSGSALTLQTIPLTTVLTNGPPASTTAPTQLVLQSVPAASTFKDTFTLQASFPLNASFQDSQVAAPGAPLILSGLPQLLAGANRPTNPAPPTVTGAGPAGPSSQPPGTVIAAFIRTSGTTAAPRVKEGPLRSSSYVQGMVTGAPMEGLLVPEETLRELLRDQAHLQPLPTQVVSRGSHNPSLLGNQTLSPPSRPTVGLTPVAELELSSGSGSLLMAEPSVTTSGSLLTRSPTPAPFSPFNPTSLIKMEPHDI
# Method in brief: as §1
# [15] = biological target: T9, ELK4 (Homo sapiens, UniProt P28324-2 1-405); conditions: protein: recombinant; tags: N-terminal GST; dsDNA, one strand shown
# T9 sequence: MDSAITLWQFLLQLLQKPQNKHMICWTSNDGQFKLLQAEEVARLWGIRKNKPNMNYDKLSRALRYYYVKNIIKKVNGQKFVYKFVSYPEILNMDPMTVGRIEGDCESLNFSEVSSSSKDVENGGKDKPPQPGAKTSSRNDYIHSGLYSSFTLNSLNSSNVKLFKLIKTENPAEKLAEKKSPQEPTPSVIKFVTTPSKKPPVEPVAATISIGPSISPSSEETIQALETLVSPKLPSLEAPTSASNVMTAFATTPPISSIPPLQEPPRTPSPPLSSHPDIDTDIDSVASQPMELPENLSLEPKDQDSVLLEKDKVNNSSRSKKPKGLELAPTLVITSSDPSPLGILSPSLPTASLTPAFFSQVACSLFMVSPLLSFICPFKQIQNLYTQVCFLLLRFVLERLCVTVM
# Method in brief: as §1
# [16] = biological target: T10, ETV2 (Homo sapiens, UniProt O00321 1-342); conditions: protein: recombinant; tags: N-terminal GST; dsDNA, one strand shown
# T10 sequence: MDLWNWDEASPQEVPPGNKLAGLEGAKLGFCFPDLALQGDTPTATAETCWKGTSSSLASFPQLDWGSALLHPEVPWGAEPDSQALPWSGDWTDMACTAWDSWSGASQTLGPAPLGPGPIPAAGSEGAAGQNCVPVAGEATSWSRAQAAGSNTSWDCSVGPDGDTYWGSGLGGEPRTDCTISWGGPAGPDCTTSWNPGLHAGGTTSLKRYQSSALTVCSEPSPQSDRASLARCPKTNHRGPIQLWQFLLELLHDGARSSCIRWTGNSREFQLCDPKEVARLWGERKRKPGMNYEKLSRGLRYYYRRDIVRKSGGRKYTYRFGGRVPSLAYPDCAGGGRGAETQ
# Method in brief: as §1
# [17] = biological target: T11, ELF3 (Homo sapiens, UniProt P78545 1-371); conditions: protein: recombinant; tags: N-terminal GST; dsDNA, one strand shown
# T11 sequence: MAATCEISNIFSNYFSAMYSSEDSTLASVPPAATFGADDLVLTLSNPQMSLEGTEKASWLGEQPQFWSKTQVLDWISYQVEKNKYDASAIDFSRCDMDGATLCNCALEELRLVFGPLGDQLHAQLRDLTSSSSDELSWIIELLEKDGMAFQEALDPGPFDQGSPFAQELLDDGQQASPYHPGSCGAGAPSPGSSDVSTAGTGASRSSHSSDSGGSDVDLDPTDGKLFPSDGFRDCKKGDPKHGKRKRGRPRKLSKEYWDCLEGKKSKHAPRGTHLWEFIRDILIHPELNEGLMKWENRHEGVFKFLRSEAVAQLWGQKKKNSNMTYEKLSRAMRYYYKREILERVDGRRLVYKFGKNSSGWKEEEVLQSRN
# Method in brief: as §1
# [18] = biological target: CRX (Homo sapiens, UniProt O43186 1-299); conditions: protein: recombinant; tags: N-terminal GST; dsDNA, one strand shown
# Sequence of CRX (O43186 whole entry): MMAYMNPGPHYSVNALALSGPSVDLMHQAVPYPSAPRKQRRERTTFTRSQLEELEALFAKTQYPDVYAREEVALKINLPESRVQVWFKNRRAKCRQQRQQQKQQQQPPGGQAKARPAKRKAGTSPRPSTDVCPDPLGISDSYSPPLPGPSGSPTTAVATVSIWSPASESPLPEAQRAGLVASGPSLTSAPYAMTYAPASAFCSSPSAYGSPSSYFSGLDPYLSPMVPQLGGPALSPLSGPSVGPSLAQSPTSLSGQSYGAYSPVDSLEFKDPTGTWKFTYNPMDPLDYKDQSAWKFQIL
# Method in brief: as §1
# [19] = biological target: ETV1 (Homo sapiens, UniProt P50549 1-477); conditions: protein: recombinant; tags: N-terminal GST; dsDNA, one strand shown
# Sequence of ETV1 (P50549 whole entry): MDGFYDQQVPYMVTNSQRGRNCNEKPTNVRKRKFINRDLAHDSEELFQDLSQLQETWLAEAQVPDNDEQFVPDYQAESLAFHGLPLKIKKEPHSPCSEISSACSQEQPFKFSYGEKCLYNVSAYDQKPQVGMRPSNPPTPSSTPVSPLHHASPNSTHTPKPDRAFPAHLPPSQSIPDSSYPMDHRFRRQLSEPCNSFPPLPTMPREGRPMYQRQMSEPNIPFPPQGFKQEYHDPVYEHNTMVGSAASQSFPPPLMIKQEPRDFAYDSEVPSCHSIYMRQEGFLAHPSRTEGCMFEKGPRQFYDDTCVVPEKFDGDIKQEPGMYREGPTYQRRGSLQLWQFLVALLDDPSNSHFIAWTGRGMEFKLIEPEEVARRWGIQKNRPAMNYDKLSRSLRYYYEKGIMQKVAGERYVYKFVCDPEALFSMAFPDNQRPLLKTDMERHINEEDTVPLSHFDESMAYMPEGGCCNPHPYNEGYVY
# Method in brief: as §1
sequence,measurement,setting,value
TGGCTT,binding signal,[1],"1.27 fold enrichment (6-mer frequency, TF over GST control)"
same,binding signal,[2],"1.21 fold enrichment (6-mer frequency, TF over GST control)"
same,binding signal,[3],"1.33 fold enrichment (6-mer frequency, TF over GST control)"
same,binding signal,[4],"1.31 fold enrichment (6-mer frequency, TF over GST control)"
same,binding signal,[5],"1.28 fold enrichment (6-mer frequency, TF over GST control)"
same,binding signal,[6],"1.26 fold enrichment (6-mer frequency, TF over GST control)"
same,binding signal,[7],"1.24 fold enrichment (6-mer frequency, TF over GST control)"
same,binding signal,[8],"1.26 fold enrichment (6-mer frequency, TF over GST control)"
same,binding signal,[9],"1.23 fold enrichment (6-mer frequency, TF over GST control)"
same,binding signal,[10],"1.34 fold enrichment (6-mer frequency, TF over GST control)"
same,binding signal,[11],"1.19 fold enrichment (6-mer frequency, TF over GST control)"
same,binding signal,[12],"1.38 fold enrichment (6-mer frequency, TF over GST control)"
same,binding signal,[13],"1.34 fold enrichment (6-mer frequency, TF over GST control)"
same,binding signal,[14],"1.28 fold enrichment (6-mer frequency, TF over GST control)"
same,binding signal,[15],"1.23 fold enrichment (6-mer frequency, TF over GST control)"
same,binding signal,[16],"1.3 fold enrichment (6-mer frequency, TF over GST control)"
same,binding signal,[17],"1.32 fold enrichment (6-mer frequency, TF over GST control)"
same,binding signal,[18],"1.75 fold enrichment (6-mer frequency, TF over GST control)"
same,binding signal,[19],"1.1 fold enrichment (6-mer frequency, TF over GST control)"

# From PMC7862700, “An all-to-all approach to the identification of sequence-specific readers for epigenetic DNA modifications on cytosine”
